Data taken from PubChem BioAssay (NCATS).
Records with an inconclusive call do not appear. More than one record can exist for a structure, and the calls need not agree. A number with no mark means an inactive call. Activity calls are given as the source filed them. Calls follow the shape of the dose curve; as a rule, active = well fitted cell-killing curve with a large enough effect; inconclusive = small, poorly fitted or top-dose-only effect; inactive = no such curve, though single readings can be large or run the other way. Peptide text beside a SMILES is read from it.
% is scaled to controls: 0 for no effect and ±100 for the full control effect; potency is read from the fitted curve at half-maximal effect.

Assay: qHTS of pediatric cancer cell lines to identify multiple opportunities for drug repurposing: Primary screen for A673 cells (AID 1347092); also: nearly all actives have a fitted effect of over 45% in size
Settings: A673 Ewing sarcoma viability, CellTiter-Glo ATP luminescence, 48 h; series mostly up to 46 µM; activity change, negative = cytotoxic: at the top concentration
From the text: Drug repurposing or repositioning has been offered as a strategy for drug development in oncology programs. This approach has special potential for childhood cancers and other rare or orphan diseases, where the expected return on new drug development has been a disincentive to pharmaceuticals. […] In this project we exploit the poly-pharmacology of drugs to discover new indications via phenotypic screening of a panel of 19 well-characterized cell lines derived from solid tumors seen in children and adolescents. The goal is to identify approved drugs with previously unrecognized anticancer properties that has the potential to reveal new mechanisms and biological processes involved in carcinogenesis or drug resistance. We employed a titration-based paradigm (quantitative high-throughput screening or qHTS), where all compounds were tested at multiple concentrations for their effect on cell viability. Concentration-response curves (CRCs) were derived directly from the primary screen, and both potency and efficacy values were used to identify compounds with robust bioactivity profiles. We screened the NIH Chemical Genomics Center (NCGC) Pharmaceutical Collection (NPC) and Mechanism Interrogation Plate (MIPE) small molecule collections of approved and investigational compounds against these cell lines; and measured metabolically active cells after 48 hours of compound treatment as a proxy for cell viability. […] Assay Submitter: Nathalia J. Martinez, National Center for Advancing Translational Sciences, National Institutes of Health, Rockville, MD, USA; email: natalia.martinez@nih.gov. Shen, M et al. Quantitative high-throughput phenotypic screening of pediatric cancer cell lines identifies multiple opportunities for drug repurposing. Oncotarget 2017 Dec 19;9(4):4758-4772. PMID 29435139.
The cells were obtained from University of North Carolina (UNC), Pediatric Preclinical Testing Program (PPT), and Coriell Institute (CI). qHTS cell viability assay: Cells were assayed in growth media at a density of 500-1,000 cells/well. Five microliters of cells were dispensed into 1,536-well, white, solid-bottom, TC-treated plates (Greiner Bio One) using a multidrop dispenser and incubated at 37 degrees C, 5% CO2, under a humidified atmosphere for 5 hours. Twenty-three nanoliters of compounds and controls (neutral control DMSO or positive control bortezomib at final concentration of 2.3 uM) were subsequently transferred by Kalypsys pintool. For primary screens, the MIPE collection was tested at 11-point dilutions (final concentrations range from 0.78 nM to 46 µM) and the NPC collection at 8-point dilutions (final concentrations range from 0.59 nM to 46 µM). Compounds tested in follow-up screens were assayed at 11-point dilutions. Cells were incubated for 48 hours, followed by addition of 3 uL of CellTiter-Glo (Promega). After a 15min incubation at room temperature, samples were analyzed for luminescence intensity using a ViewLux High-throughput CCD imager equipped with clear filters.
For Clc1ccc2c(N3CCN(CCCN4CCN(c5ccnc6cc(Cl)ccc56)CC4)CC3)ccnc2c1, the “activity change, negative = cytotoxic” value was -2.59% [at 16.1 µM]. In the case of CN(C)C(=O)[C@H](O)[C@H](Cc1ccccc1)NC(=O)c1cc2cc(Cl)ccc2[nH]1, the Potency is reported as 5.9 µM (active). For CCCCN(CCCC)CCC(O)c1cc2c(Cl)cc(Cl)cc2c2cc(C(F)(F)F)ccc12 (stereo not given), the “activity change, negative = cytotoxic” value was -12.3%. For Nc1nc(N)c(N=O)c(OCC2CCCCC2)n1, the Potency was 7.43 µM (active). With CCC1=C(C)CN(C(=O)NCCc2ccc(S(=O)(=O)NC(=O)NC3CCC(C)CC3)cc2)C1=O (stereo not given) the Potency was “inactive”. For Cn1c(NCCN(CCO)CCCc2ccc([N+](=O)[O-])cc2)cc(=O)n(C)c1=O, the “activity change, negative = cytotoxic” value was -2.03%. For O=C(O)c1cc(=O)c2c(OCC(O)COc3cccc4oc(C(=O)O)cc(=O)c34)cccc2o1, the Potency was “inactive”. In the case of COC(=O)[C@H](Cc1ccccc1)NC(=O)[C@@H](N)CC(=O)O (H-Asp-Phe-OMe), the Potency is reported as “inactive”. In the case of CCN(CCO)CCCC(C)Nc1ccnc2cc(Cl)ccc12 (stereo not given), the Potency is reported as 2.35 µM (active) and the activity change, negative = cytotoxic is reported as 4.16% [at 4.84 µM]. For Clc1ccc(C(Cn2ccnc2)OCc2ccsc2Cl)c(Cl)c1 (stereo not given), the Potency was 23.5 µM (active). For Cc1cccc(CN2CCN(C(c3ccccc3)c3ccc(Cl)cc3)CC2)c1 (stereo not given), the Potency was 18.7 µM (active). For CNC[C@H](O)c1ccc(O)c(O)c1, the Potency was 42.9 µM (active). For c1cnc2cc3c(cc2n1)C1CNCC3C1, the “activity change, negative = cytotoxic” value was -16.6%. In the case of O=C(O)c1cccc(-c2noc(-c3ccccc3F)n2)c1, the “activity change, negative = cytotoxic” value is reported as -13.5%. For OC(CN1CCN(c2cccc(Cl)c2)CC1)C(c1ccccc1)c1ccccc1 (stereo not given), the Potency was 18.7 µM (active). With COc1c2occc2cc2ccc(=O)oc12 the Potency was “inactive”. In the case of O=C1c2c(O)cc(O)cc2OC(c2ccc(O)c(O)c2)C1O (stereo not given), the “activity change, negative = cytotoxic” value is reported as -1.45%. In the case of CC(=O)O[C@H]1C(=O)[C@@]2(C)C([C@H](OC(=O)c3ccccc3)[C@]3(O)C[C@H](OC(=O)[C@H](O)[C@@H](NC(=O)c4ccccc4)c4ccccc4)C(C)=C1C3(C)C)[C@]1(OC(C)=O)CO[C@@H]1C[C@@H]2O (stereo not given in full), the Potency is reported as 0.001 µM (active). With CC(C)c1ccc2oc3nc(N)c(C(=O)O)cc3c(=O)c2c1 the Potency was “inactive”. In the case of N=C(N=C(N)N)N1CCOCC1, the Potency is reported as “inactive”. With Cc1c(C(=O)NN2CCCCC2)nn(-c2ccc(Cl)cc2Cl)c1-c1ccc(Cl)cc1 the Potency was 4.69 µM (active). In the case of CCCS(=O)c1ccc2nc(NC(=O)OC)[nH]c2c1 (stereo not given), the Potency is reported as 29.6 µM (active). With CN(c1nccc(=O)[nH]1)C1CCN(c2nc3ccccc3n2Cc2ccc(F)cc2)CC1 the “activity change, negative = cytotoxic” value was -1.41%. In the case of COc1c(O)cc2c(c1O)[C@@H]1O[C@H](CO)[C@@H](O)[C@H](O)[C@H]1OC2=O, the “activity change, negative = cytotoxic” value is reported as -11.3%. With S=c1nc[nH]c2nc[nH]c12 the Potency was 1.33 µM (active). For N=C(N)c1ccc2cc(OC(=O)c3ccc(N=C(N)N)cc3)ccc2c1, the “activity change, negative = cytotoxic” value was -18.6%. For O=c1c(O)c(-c2ccc(O)cc2O)oc2cc(O)cc(O)c12, the “activity change, negative = cytotoxic” value was -0.595%. With Cc1cccc(C#Cc2ccccc2)n1 the “activity change, negative = cytotoxic” value was -25%. With O=C1NC(=O)C(c2ccccc2[N+](=O)[O-])=C1Nc1ccc(O)c(Cl)c1 the Potency was 5.9 µM (active). With COc1ccc2cc([C@H](C)C(=O)O)ccc2c1 the Potency was “inactive”. In the case of COC(=O)N[C@H](C(=O)N[C@@H](Cc1ccccc1)[C@@H](O)CN(Cc1ccc(-c2ccccn2)cc1)NC(=O)[C@@H](NC(=O)OC)C(C)(C)C)C(C)(C)C, the “activity change, negative = cytotoxic” value is reported as -10.4%. In the case of Oc1ccc2ccccc2c1SSc1c(O)ccc2ccccc12, the Potency is reported as 18.7 µM (active). For CNC[C@@H](O)[C@@H](O)[C@H](O)[C@H](O)CO, the “activity change, negative = cytotoxic” value was -19.8%. For CS(=O)(=O)OCCCCOS(C)(=O)=O, the Potency was “inactive”. In the case of CCOC(=O)c1c(C)n(C)c2ccc(O)cc12, the Potency is reported as “inactive”. In the case of NS(=O)(=O)c1cc(C(=O)O)c(NCc2ccco2)cc1Cl, the Potency is reported as “inactive”. For Nc1cccc2c1CN(C1CCC(=O)NC1=O)C2=O (stereo not given), the Potency was “inactive”. With O=C(O)CCNC(=O)c1ccc(N=Nc2ccc(O)c(C(=O)O)c2)cc1 the Potency was “inactive”. With Cc1cc(C2CCCCC2)n(O)c(=O)c1 the Potency was 2.96 µM (active).
